PubChem BioAssay AID1069 (NMMLSC, 2008)
Active and inactive are the calls of the source.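 How the source made its calls: active means high combined rank on largest and smallest cell-count-weighted shift across three tests, rank score above 45, floors 50 and 25 (some results past the limit were not filed as active); inactive means the rest.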

Test: LNCaP granularity increase inducers, single-point recheck – cell-based, side scatter shift, flow cytometry, confirmation (AID 1069);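 further: LNCaP human prostate cancer cells in low-serum medium with charcoal-stripped FBS; percent of cells with raised granularity gated so DMSO controls show 10%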
Conditions: LNCaP differentiation, 4 d, stronger effect = higher value

Compound: O=C1c2ccccc2C(Nc2ccc3c(c2)OCO3)N1Cc1ccc2c(c1)OCO2 (configuration not stated)
- side scatter shift (at 100 µM): 23.6% (inactive)
- side scatter shift (side scatter shift, at 10 µM): 6.65%

Compound: CCOc1ccc(-n2cc(C(=O)N3CCC(C)CC3)c3cc(OC)c(OC)cc3c2=O)cc1
- side scatter shift (at 100 µM): 16.3% (inactive)
- side scatter shift (side scatter shift, at 10 µM): 18.7%

Compound: O=C(Nc1c(C(=O)N2CCOCC2)cnn1-c1ccccc1)c1ccco1
- side scatter shift (at 100 µM): 7.5% (inactive)
- side scatter shift (side scatter shift, at 10 µM): 5.15%

Compound: Cc1oc(-c2ccccc2F)nc1CN1CCC(C(=O)NCc2cccs2)CC1
- side scatter shift (at 100 µM): 39.3% (inactive)
- side scatter shift (side scatter shift, at 10 µM): 6.3%

Compound: COc1cc(C2C3=C(Nc4ncnn42)c2ccccc2CC3)cc(OC)c1OC (configuration not stated)
- side scatter shift (at 100 µM): 11.2% (inactive)
- side scatter shift (side scatter shift, at 10 µM): 4.5%

Compound: Cc1oc(-c2ccc(Cl)cc2)nc1CN1CCC(C(=O)NCCCN2CCOCC2)CC1
- side scatter shift (at 100 µM): 41.7% (inactive)
- side scatter shift (side scatter shift, at 10 µM): 27.7%

Compound: Cc1ccc2c(c1)-c1c(cnn1CC(=O)Nc1ccccc1N1CCN(C)CC1)CO2
- side scatter shift (at 100 µM): 9.6% (active)
- side scatter shift (side scatter shift, at 10 µM): 38%

Compound: CCCCCn1c(=N)n(CC(O)COc2ccccc2OC)c2ccccc21 (configuration not stated)
- side scatter shift (at 100 µM): 15% (inactive)
- side scatter shift (side scatter shift, at 10 µM): 25.1%

Compound: Cc1oc(-c2ccccc2F)nc1CN1CCC(C(=O)NC2CC2)CC1
- side scatter shift (at 100 µM): 13.5% (inactive)
- side scatter shift (side scatter shift, at 10 µM): 2.4%

Compound: CCOC(=O)N1CCN(CC(=O)Nc2cc(C)nn2-c2nc3ccccc3s2)CC1
- side scatter shift (at 100 µM): 19.3% (inactive)
- side scatter shift (side scatter shift, at 10 µM): 2.6%

Compound: Cc1ccc2c(c1)NC(=O)C(CC(=O)NCCCN1CCN(c3cc(C)ccc3C)CC1)O2 (configuration not stated)
- side scatter shift (at 100 µM): 30.1% (inactive)
- side scatter shift (side scatter shift, at 10 µM): 2.95%

Compound: Cc1cc(N2C(=O)C3C4C=CC(C4)C3C2=O)ccc1Br (configuration not stated)
- side scatter shift (at 100 µM): 9.6% (inactive)
- side scatter shift (side scatter shift, at 10 µM): 16.5%

Compound: O=C(Cn1ccc2ccccc2c1=O)NCCC(=O)N1CCN(c2cccc(C(F)(F)F)c2)CC1
- side scatter shift (at 100 µM): 5.2% (inactive)
- side scatter shift (side scatter shift, at 10 µM): 2.4%

Compound: CCOC(=O)N1CCC(NC(=O)c2cc3c(-c4ccc(Cl)cc4)nn(C)c3s2)CC1
- side scatter shift (at 100 µM): 22.5% (inactive)
- side scatter shift (side scatter shift, at 10 µM): 6.9%

Compound: CCOc1ccc(NC(=O)COc2nsnc2N2CCCCC2)cc1
- side scatter shift (at 100 µM): 8.7% (inactive)
- side scatter shift (side scatter shift, at 10 µM): 6.35%

Compound: Cn1c(=O)n(C)c2cc(CN3C(=O)OC(C)(C)C3(C)O)ccc21 (configuration not stated)
- side scatter shift (at 100 µM): 7.1% (inactive)
- side scatter shift (side scatter shift, at 10 µM): 2.45%

Compound: O=C(NCCCN1CCN(c2ccc(F)cc2)CC1)c1cccc(N2CCCC2=O)c1
- side scatter shift (at 100 µM): 51.9% (active)
- side scatter shift (side scatter shift, at 10 µM): 13.7%

Compound: Cc1ccc(Cn2ccc(NC(=O)c3cc(-c4ccc(Br)cc4)on3)n2)cc1
- side scatter shift (at 100 µM): 23% (inactive)
- side scatter shift (side scatter shift, at 10 µM): 10.6%

Compound: O=C(C1CCN(S(=O)(=O)c2cccc3nsnc23)CC1)N1CC=C(c2ccccc2)CC1
- side scatter shift (at 100 µM): 25.9% (inactive)
- side scatter shift (side scatter shift, at 10 µM): 9.3%

Compound: N=c1n(CCN2CCCCC2)c2ccccc2n1CC(O)COc1ccccc1 (configuration not stated)
- side scatter shift (at 100 µM): 20% (active)
- side scatter shift (side scatter shift, at 10 µM): 50.2%

Compound: COc1ccc(-c2noc(CCC(=O)NCCCN3CCC(C)CC3)n2)cc1
- side scatter shift (at 100 µM): 23.8% (inactive)
- side scatter shift (side scatter shift, at 10 µM): 4.9%

Compound: CCCCOC(=O)CSc1nc2c(cc1C#N)C(=O)CC(C)(C)C2
- side scatter shift (at 100 µM): 16.3% (inactive)
- side scatter shift (side scatter shift, at 10 µM): 5.85%

Compound: COc1ccc(Nc2nc(N3CCCC3)c3ccccc3n2)cc1
- side scatter shift (at 100 µM): 14% (inactive)
- side scatter shift (side scatter shift, at 10 µM): 21.6%

Compound: CCN1CCN(C(=O)C2CCN(Cc3nc(-c4cccc(Cl)c4)oc3C)CC2)CC1
- side scatter shift (at 100 µM): 16.7% (inactive)
- side scatter shift (side scatter shift, at 10 µM): 19.1%

Compound: O=C(NCCCN1CCN(c2ccccc2F)CC1)C1CCN(S(=O)(=O)N2CCOCC2)CC1
- side scatter shift (at 100 µM): 19.9% (inactive)
- side scatter shift (side scatter shift, at 10 µM): 7.2%

Compound: CCn1c(SCC(=O)Nc2ccccc2F)nc2c(c1=O)SC(C)C2 (configuration not stated)
- side scatter shift (at 100 µM): 8% (inactive)
- side scatter shift (side scatter shift, at 10 µM): 0.85%

Compound: CCN(CCNC(=O)C1CCCN(Cc2nc(-c3ccc(OC)cc3)oc2C)C1)c1ccccc1 (configuration not stated)
- side scatter shift (at 100 µM): 27.8% (inactive)
- side scatter shift (side scatter shift, at 10 µM): 35.5%

Compound: CCOC(=O)C1=C(C)N=c2s/c(=C\c3ccncc3)c(=O)n2C1c1ccc2c(c1)OCO2 (configuration not stated)
- side scatter shift (at 100 µM): 47.1% (inactive)
- side scatter shift (side scatter shift, at 10 µM): 6.4%

Compound: COc1ccc(N2CCN(CCCNC(=O)c3cc4sccc4n3C)CC2)cc1
- side scatter shift (at 100 µM): 51.6% (active)
- side scatter shift (side scatter shift, at 10 µM): 6.5%

Compound: COc1ccc(-c2nc(CN3CCC(C(=O)N4CCc5ccccc54)CC3)c(C)o2)cc1OC
- side scatter shift (at 100 µM): 12.5% (inactive)
- side scatter shift (side scatter shift, at 10 µM): 2.7%

Compound: CCN(CC)CCCNC(=O)c1cc(-c2ccc(Cl)c(Cl)c2)on1
- side scatter shift (at 100 µM): 22.7% (inactive)
- side scatter shift (side scatter shift, at 10 µM): 36.7%

Compound: O=C(NCCCN1CCN(c2cccc(Cl)c2)CC1)c1ccc(N2CCCC2=O)cc1
- side scatter shift (at 100 µM): 7.7% (inactive)
- side scatter shift (side scatter shift, at 10 µM): 10.1%

Compound: CC(C)N1CCC2(CC1)N=C(c1ccc3c(c1)OCO3)CC(c1cc(Cl)ccc1O)N2 (configuration not stated)
- side scatter shift (at 100 µM): 26.1% (inactive)
- side scatter shift (side scatter shift, at 10 µM): 18.8%

Compound: CCN1C(=O)OC2(CCCCC2)C1(C)O (configuration not stated)
- side scatter shift (at 100 µM): 10.4% (inactive)
- side scatter shift (side scatter shift, at 10 µM): 12.7%

Compound: COc1ccc(-c2cc(C(F)(F)F)nc(N3CCN(c4ccc(F)cc4)CC3)n2)cc1OC
- side scatter shift (at 100 µM): 22.3% (inactive)
- side scatter shift (side scatter shift, at 10 µM): 3.05%

Compound: CCOC(=O)N1CCC(NC(=O)C2CCCN(Cc3nc(-c4cccc(Cl)c4)oc3C)C2)CC1 (configuration not stated)
- side scatter shift (at 100 µM): 21.2% (inactive)
- side scatter shift (side scatter shift, at 10 µM): 5.35%
